Of roughly 8,800 targets only a part is listed; those with a hit were picked by preference. About 0.5% of all pairs of compound and target were hits.

UniProt O95793, sequence (O95793 whole entry, looked up): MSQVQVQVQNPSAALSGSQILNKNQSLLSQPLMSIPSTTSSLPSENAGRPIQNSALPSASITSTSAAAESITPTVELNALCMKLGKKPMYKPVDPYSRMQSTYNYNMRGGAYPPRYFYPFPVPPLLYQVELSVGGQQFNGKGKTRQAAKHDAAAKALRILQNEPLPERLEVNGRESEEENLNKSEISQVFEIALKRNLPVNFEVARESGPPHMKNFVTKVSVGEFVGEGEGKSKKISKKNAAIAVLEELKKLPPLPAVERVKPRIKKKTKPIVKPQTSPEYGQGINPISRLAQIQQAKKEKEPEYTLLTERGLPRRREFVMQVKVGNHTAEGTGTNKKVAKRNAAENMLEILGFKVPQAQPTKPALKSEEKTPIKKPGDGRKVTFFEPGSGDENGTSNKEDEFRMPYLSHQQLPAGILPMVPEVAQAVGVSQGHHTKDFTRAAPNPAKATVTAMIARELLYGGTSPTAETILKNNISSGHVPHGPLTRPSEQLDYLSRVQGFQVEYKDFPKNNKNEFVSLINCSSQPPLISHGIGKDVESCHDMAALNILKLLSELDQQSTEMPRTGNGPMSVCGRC
UniProt P53985, sequence (P53985 whole entry, looked up): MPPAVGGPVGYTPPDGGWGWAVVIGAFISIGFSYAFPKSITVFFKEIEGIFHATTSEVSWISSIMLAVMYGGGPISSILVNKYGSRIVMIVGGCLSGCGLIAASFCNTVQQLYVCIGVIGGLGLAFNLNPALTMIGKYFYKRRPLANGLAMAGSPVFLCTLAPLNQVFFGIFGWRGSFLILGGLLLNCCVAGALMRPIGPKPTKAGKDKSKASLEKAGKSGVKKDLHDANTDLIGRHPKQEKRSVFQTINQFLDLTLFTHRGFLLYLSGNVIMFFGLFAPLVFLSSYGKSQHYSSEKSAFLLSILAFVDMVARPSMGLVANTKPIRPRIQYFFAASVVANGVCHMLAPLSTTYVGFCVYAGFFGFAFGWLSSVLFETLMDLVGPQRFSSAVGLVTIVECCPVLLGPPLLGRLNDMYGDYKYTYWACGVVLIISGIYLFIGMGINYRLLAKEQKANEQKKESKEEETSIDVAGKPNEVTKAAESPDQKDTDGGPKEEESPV
UniProt Q14542, sequence (Q14542 whole entry, looked up): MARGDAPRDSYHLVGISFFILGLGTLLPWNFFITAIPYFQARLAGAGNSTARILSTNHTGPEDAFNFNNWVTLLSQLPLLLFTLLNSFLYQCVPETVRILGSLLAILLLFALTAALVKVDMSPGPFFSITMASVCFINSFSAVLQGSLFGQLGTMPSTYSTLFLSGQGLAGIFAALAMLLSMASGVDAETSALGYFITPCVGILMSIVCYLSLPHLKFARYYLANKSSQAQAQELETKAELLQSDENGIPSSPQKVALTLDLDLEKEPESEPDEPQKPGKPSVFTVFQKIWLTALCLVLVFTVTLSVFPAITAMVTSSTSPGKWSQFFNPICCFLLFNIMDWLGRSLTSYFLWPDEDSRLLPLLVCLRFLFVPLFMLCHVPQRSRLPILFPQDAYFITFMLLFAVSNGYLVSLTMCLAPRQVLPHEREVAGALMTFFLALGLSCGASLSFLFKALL
UniProt O14975, sequence (O14975 whole entry, looked up): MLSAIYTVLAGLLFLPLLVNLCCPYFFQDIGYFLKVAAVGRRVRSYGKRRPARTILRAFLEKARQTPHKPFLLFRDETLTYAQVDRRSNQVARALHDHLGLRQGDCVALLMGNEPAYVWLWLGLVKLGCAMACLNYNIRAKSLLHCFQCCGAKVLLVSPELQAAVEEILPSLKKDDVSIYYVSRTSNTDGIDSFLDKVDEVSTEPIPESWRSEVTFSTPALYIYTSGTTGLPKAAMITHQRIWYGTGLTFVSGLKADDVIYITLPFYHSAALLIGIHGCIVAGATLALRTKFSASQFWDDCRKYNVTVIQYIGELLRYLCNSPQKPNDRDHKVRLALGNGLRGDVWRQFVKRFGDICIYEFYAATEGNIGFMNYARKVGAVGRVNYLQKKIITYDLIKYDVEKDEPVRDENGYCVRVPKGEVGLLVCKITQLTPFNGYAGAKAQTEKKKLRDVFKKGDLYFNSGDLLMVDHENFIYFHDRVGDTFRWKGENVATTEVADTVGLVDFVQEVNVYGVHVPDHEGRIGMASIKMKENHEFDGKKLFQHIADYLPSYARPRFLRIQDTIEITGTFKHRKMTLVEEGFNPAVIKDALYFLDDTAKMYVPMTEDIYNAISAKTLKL
UniProt Q8N1F8, sequence (Q8N1F8 whole entry, looked up): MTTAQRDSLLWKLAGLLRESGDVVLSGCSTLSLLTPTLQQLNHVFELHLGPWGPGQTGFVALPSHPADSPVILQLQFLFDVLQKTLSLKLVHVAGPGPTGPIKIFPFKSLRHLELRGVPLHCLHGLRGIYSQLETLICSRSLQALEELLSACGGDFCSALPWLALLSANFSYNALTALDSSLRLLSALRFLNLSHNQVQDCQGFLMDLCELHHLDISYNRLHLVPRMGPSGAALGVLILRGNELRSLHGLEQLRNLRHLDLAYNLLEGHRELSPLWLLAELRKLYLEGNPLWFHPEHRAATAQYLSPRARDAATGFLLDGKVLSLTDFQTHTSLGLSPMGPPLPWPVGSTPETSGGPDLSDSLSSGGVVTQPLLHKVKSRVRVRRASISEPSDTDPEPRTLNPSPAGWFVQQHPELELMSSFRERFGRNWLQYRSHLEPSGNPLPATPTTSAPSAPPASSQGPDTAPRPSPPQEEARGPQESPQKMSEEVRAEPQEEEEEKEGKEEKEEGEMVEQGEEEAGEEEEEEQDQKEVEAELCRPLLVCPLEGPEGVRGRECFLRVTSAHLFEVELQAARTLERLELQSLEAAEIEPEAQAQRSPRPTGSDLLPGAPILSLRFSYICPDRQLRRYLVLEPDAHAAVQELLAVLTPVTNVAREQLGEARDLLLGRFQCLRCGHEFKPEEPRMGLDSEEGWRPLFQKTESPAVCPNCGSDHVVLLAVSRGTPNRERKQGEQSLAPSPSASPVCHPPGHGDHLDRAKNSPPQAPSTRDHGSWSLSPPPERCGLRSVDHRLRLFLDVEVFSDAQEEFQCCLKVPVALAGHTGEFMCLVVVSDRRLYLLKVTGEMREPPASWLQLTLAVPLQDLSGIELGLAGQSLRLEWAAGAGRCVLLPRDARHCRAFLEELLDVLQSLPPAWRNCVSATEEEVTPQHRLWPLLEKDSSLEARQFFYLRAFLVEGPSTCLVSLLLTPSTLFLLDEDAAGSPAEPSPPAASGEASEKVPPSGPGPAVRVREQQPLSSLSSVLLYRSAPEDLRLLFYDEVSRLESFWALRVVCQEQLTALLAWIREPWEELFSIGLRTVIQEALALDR
UniProt Q13573, sequence (Q13573 whole entry, looked up): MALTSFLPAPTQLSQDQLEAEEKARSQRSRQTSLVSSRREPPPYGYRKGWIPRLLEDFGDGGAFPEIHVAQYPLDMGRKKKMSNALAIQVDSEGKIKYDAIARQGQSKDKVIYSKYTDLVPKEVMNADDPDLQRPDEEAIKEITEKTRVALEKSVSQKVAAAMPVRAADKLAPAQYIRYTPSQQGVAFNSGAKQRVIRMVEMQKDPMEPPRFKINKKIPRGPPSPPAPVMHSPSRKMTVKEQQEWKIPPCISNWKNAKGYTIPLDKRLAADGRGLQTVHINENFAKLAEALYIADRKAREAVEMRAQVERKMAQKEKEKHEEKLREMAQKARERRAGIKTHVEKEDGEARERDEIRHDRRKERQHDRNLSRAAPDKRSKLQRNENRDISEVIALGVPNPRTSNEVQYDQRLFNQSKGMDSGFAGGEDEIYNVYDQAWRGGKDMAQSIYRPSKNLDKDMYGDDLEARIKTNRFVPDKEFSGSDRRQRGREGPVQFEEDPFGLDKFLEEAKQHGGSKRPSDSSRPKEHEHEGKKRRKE
UniProt Q13242, sequence (Q13242 whole entry, looked up): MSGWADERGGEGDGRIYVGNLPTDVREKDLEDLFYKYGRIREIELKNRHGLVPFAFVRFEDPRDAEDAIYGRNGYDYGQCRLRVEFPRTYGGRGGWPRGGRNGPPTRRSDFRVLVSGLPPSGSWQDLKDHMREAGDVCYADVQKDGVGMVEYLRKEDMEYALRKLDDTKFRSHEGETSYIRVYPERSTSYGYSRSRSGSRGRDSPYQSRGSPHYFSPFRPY
UniProt Q9P289, sequence (Q9P289 whole entry, looked up): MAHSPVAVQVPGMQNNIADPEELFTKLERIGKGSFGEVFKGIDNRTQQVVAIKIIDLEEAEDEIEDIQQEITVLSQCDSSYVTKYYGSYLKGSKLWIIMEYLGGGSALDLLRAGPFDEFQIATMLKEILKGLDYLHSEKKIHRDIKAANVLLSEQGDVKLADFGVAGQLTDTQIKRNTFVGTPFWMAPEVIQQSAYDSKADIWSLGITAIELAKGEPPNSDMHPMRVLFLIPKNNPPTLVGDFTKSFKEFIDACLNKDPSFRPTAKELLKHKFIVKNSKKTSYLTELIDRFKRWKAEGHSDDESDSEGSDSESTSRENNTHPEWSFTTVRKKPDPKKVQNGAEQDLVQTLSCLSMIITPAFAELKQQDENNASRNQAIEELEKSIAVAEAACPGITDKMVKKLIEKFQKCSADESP
UniProt Q9NZ72, sequence (Q9NZ72 whole entry, looked up): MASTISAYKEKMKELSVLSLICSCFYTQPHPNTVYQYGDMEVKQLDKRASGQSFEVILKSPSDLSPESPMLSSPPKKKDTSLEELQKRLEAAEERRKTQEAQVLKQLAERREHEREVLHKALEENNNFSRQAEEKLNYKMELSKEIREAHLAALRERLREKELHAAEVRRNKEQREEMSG
UniProt Q9H2D1, sequence (Q9H2D1 whole entry, looked up): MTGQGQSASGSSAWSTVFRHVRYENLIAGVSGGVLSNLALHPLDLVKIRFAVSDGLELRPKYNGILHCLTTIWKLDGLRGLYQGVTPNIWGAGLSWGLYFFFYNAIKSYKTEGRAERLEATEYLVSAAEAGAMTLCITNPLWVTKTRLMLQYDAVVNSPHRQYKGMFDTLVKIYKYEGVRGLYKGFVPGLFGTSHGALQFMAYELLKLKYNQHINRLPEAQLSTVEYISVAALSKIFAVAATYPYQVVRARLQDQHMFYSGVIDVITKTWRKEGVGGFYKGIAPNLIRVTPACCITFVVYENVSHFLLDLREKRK

Compound in one assay: C1=CC=C(C=C1)[C@H](COC2=CC3=C(C=C2)NC(=O)N3)NC(=O)C4=CC=CN(C4=O)CC5=CC(=C(C=C5)F)F
Description: log2 fold change, soluble protein after heating vs DMSO (PISA); higher = thermal stabilisation; K562 lysate, 10 uM; active = over 0.2 and 3.5 SD of the protein, either way, in both replicates (recomputed). Summed up:
(§1)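 Soluble protein was defined as the supernatant remaining after 21,000xg for 90 min, following pooling of heated aliquots and adjustment to 0.5% NP-40 at 4°C. Before that, crude K562 extract at 1 mg/mL protein in PBS pH 7.4 with 1 mM MgCl2 was treated with 10 μM compound for 30 min and heated for 3 min across 48°C-58°C. Quantification used TMTpro 16plex LC-MS/MS with channel sums equalised, and values are log-two fold changes in thermal stability relative to solvent controls from duplicates.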
Take SNCA (UniProt P37840): the log2 fold change is 0.211 (inactive).
In the case of SLC25A32 (UniProt Q9H2D1), the log2 fold change was 0.032 (inactive).
As to SMG7 (UniProt Q92540), the log2 fold change is 0.008 (inactive).
Same read-out and setting: next, SH3BP5L (UniProt Q7L8J4): 0.015 (inactive); SMC6 (UniProt Q96SB8): -0.049 (inactive); STK26 (UniProt Q9P289): -0.015 (inactive).
With SPAG1 (UniProt Q07617), the log2 fold change is -0.046 (inactive).
Still for that read-out and setting: next, SHCBP1 (UniProt Q8NEM2): 0.056 (inactive); STMN3 (UniProt Q9NZ72): 0.046 (inactive).
Consider SLC25A44 (UniProt Q96H78), for which the log2 fold change was 0.042 (inactive).
Regarding STAU1 (UniProt O95793), the log2 fold change was -0.023 (inactive).
Consider TARBP1 (UniProt Q13395), for which the log2 fold change was -0.108 (inactive).
The same measure, in the same setting: next, TAOK2 (UniProt Q9UL54): -0.033 (inactive); SFN (UniProt P31947): 0.039 (inactive); SLC11A2 isoform 3 (UniProt P49281): -0.081 (inactive).
For SLC29A2 (UniProt Q14542), the log2 fold change is 0.106 (inactive).
On the same count and under the same terms, next, SMC4 (UniProt C9JJ64): -0.189 (inactive); STK36 (UniProt Q9NRP7): -0.014 (inactive).
Regarding SLC30A9 (UniProt Q6PML9), the log2 fold change was -0.013 (inactive).
For the target SMARCA4 (UniProt P51532), the log2 fold change is -0.034 (inactive).
Still for that read-out and setting: next, SLC27A2 (UniProt O14975): 0.198 (inactive); SMYD3 (UniProt Q9H7B4): 0.028 (inactive); SHKBP1 (UniProt Q8TBC3): 0.016 (inactive).
On the same count and under the same terms, next, SLC16A1 (UniProt P53985): -0.015 (inactive); STARD3 isoform 3 (UniProt Q14849): -0.015 (inactive).
Consider SLC20A1 (UniProt Q8WUM9), for which the log2 fold change was 0.071 (inactive).
The same measure, in the same setting: next, SRSF9 (UniProt Q13242): 0.015 (inactive); SH3GL3 isoform 3 (UniProt Q99963): 0.024 (inactive); STK11IP (UniProt Q8N1F8): 0.002 (inactive).
As for SMC1B isoform 3 (UniProt Q8NDV3), the log2 fold change was 0.009 (inactive).
On the same count and under the same terms, next, SNW1 (UniProt Q13573): 0.018 (inactive).
With SLC25A25 isoform 3 (UniProt Q6KCM7), the log2 fold change was 0.064 (inactive).

Compound in another assay: CC1=C(SC2=C1C(=N[C@H](C3=NN=C(N32)C)CC(=O)N)C4=CC=C(C=C4)Cl)C
Described as above. Summed up: as §1
Turning to SNCA (UniProt P37840), the log2 fold change was 0 (inactive).
With SLC25A32 (UniProt Q9H2D1), the log2 fold change was 0.014 (inactive).
In the case of SMG7 (UniProt Q92540), the log2 fold change is 0.019 (inactive).
The same measure, in the same setting: next, SH3BP5L (UniProt Q7L8J4): 0.015 (inactive); SMC6 (UniProt Q96SB8): 0.006 (inactive); STK26 (UniProt Q9P289): -0.015 (inactive).
The same measure, in the same setting: next, SPAG1 (UniProt Q07617): -0.327 (inactive).
Consider SHCBP1 (UniProt Q8NEM2), for which the log2 fold change was 0.012 (inactive).
For STMN3 (UniProt Q9NZ72), the log2 fold change was -0.053 (inactive).
For SLC25A44 (UniProt Q96H78), the log2 fold change was -0.044 (inactive).
Same read-out and setting: next, STAU1 (UniProt O95793): -0.021 (inactive); TARBP1 (UniProt Q13395): -0.025 (inactive).
Turning to TAOK2 (UniProt Q9UL54), the log2 fold change is 0.118 (inactive).
On to SFN (UniProt P31947), for which the log2 fold change is -0.033 (inactive).
With SLC11A2 isoform 3 (UniProt P49281), the log2 fold change was -0.017 (inactive).
For SLC29A2 (UniProt Q14542), the log2 fold change was 0.001 (inactive).
On the same count and under the same terms, next, SMC4 (UniProt C9JJ64): 0.179 (inactive); STK36 (UniProt Q9NRP7): 0.174 (inactive).
On the same count and under the same terms, next, SLC30A9 (UniProt Q6PML9): -0.045 (inactive); SMARCA4 (UniProt P51532): 0.016 (inactive); SLC27A2 (UniProt O14975): -0.064 (inactive).
For the target SMYD3 (UniProt Q9H7B4), the log2 fold change was 0.05 (inactive).
For the target SHKBP1 (UniProt Q8TBC3), the log2 fold change was 0.02 (inactive).
For the target SLC16A1 (UniProt P53985), the log2 fold change is 0.002 (inactive).
For STARD3 isoform 3 (UniProt Q14849), the log2 fold change was 0.007 (inactive).
The same measure, in the same setting: next, SLC20A1 (UniProt Q8WUM9): -0.048 (inactive); SRSF9 (UniProt Q13242): 0.024 (inactive).
On to SH3GL3 isoform 3 (UniProt Q99963), for which the log2 fold change is 0.033 (inactive).
Consider STK11IP (UniProt Q8N1F8), for which the log2 fold change was 0.072 (inactive).
Regarding SMC1B isoform 3 (UniProt Q8NDV3), the log2 fold change is 0.076 (inactive).
Take SNW1 (UniProt Q13573): the log2 fold change was -0.002 (inactive).
On to SLC25A25 isoform 3 (UniProt Q6KCM7), for which the log2 fold change was -0.027 (inactive).

Compound in the next assay: CC1=C2C(=CC=C1)N=C(N(C2=O)C3=CC=CC=C3C)CN4C=NC5=C(N=CN=C54)N
The description is as above. An outline of the steps:
as §1
For the target SNCA (UniProt P37840), the log2 fold change is -0.009 (inactive).
Regarding SLC25A32 (UniProt Q9H2D1), the log2 fold change was 0.016 (inactive).
In the case of SMG7 (UniProt Q92540), the log2 fold change was 0.147 (inactive).
On to SH3BP5L (UniProt Q7L8J4), for which the log2 fold change was 0.047 (inactive).
In the case of SMC6 (UniProt Q96SB8), the log2 fold change is 0.014 (inactive).
As to STK26 (UniProt Q9P289), the log2 fold change is 0.008 (inactive).
As for SPAG1 (UniProt Q07617), the log2 fold change is 0.081 (inactive).
Take SHCBP1 (UniProt Q8NEM2): the log2 fold change is -0.032 (inactive).
On the same count and under the same terms, next, STMN3 (UniProt Q9NZ72): 0.065 (inactive); SLC25A44 (UniProt Q96H78): -0.014 (inactive).
For STAU1 (UniProt O95793), the log2 fold change is 0.012 (inactive).
On the same count and under the same terms, next, TARBP1 (UniProt Q13395): 0.112 (inactive); TAOK2 (UniProt Q9UL54): -0.001 (inactive).
Turning to SFN (UniProt P31947), the log2 fold change is -0.023 (inactive).
Take SLC11A2 isoform 3 (UniProt P49281): the log2 fold change is 0.016 (inactive).
As to SLC29A2 (UniProt Q14542), the log2 fold change was 0.044 (inactive).
Take STK36 (UniProt Q9NRP7): the log2 fold change was 0.163 (inactive).
Regarding SLC30A9 (UniProt Q6PML9), the log2 fold change was 0.003 (inactive).
SMARCA4 (UniProt P51532): the log2 fold change is 0.003 (inactive).
In the case of SLC27A2 (UniProt O14975), the log2 fold change was -0.043 (inactive).
On the same count and under the same terms, next, SMYD3 (UniProt Q9H7B4): 0.035 (inactive); SHKBP1 (UniProt Q8TBC3): 0.077 (inactive).
On the same count and under the same terms, next, SLC16A1 (UniProt P53985): 0.042 (inactive); STARD3 isoform 3 (UniProt Q14849): 0 (inactive).
Turning to SLC20A1 (UniProt Q8WUM9), the log2 fold change is 0.007 (inactive).
The same measure, in the same setting: next, SRSF9 (UniProt Q13242): -0.076 (inactive).
SH3GL3 isoform 3 (UniProt Q99963): the log2 fold change was 0.133 (inactive).
STK11IP (UniProt Q8N1F8): the log2 fold change is 0.019 (inactive).
The same measure, in the same setting: next, SMC1B isoform 3 (UniProt Q8NDV3): 0.12 (inactive); SNW1 (UniProt Q13573): -0.009 (inactive).
On to SLC25A25 isoform 3 (UniProt Q6KCM7), for which the log2 fold change was 0.013 (inactive).

The record behind these values is the supplement of paper PMC10849652.
